Screens from PubChem.
In the library only some 7.3% were active in any assay of this set; here they are far more common.
NIH3T3 tox = Cytotoxic Profiling in NIH 3T3 Cell Line of Diverse Libraries Using Quantitative High-Throughput Screening. NIH 3T3 viability, CellTiter-Glo ATP luminescence, 48-72 h. Potency, µM (series often up to 96.7 µM), for inactives: at the top dose activity change, negative = cytotoxicity, most hits filed as inhibitors. 4.3% of 94,000 active. AID 1345082, 2018; also: potency is read from the fitted curve at half-maximal effect; nearly all actives have a fitted effect of over 55% in size
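First NIH 3T3 cells are plated at 400 cells/well; next compound is pinned in; then plates incubate 48 or 72 hr at 37 °C; finally CellTiter-Glo is added and luminescence read after 10 min.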
HEK cytotox = Cytotoxic Profiling in HEK 293 Cell Line of Diverse Libraries Using Quantitative High-Throughput Screening | HEK 293 viability, ATP luminescence (CellTiter-Glo), 48-72 h | Potency, µM (top dose mostly 115 µM), for the others: at the top dose activity change, negative = cytotoxicity, usual class: inhibitors | 6.6% of 94,000 active; also: potency is read from the fitted curve at half-maximal effect; nearly all actives have a fitted effect of over 60% in size
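Read-out: CellTiter-Glo ATP luminescence. Cells: HEK 293, 250 cells/well. Exposure: 48 or 72 hr, 37 degree Celsius.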
HEK293 viab = GF-AFC viability counterscreen for inhibitors of alpha-synuclein gene (SNCA) expression; 0.12% of 150,000 active; AID 1671193, 2021; HEK-293-SNCA-luc viability, GF-AFC fluorescence, 24 h; Potency, µM (series often up to 57.1 µM), inactives show top-dose activity change, negative = cytotoxicity, usual class: cytotoxic;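 also: potency is read from the fitted curve at half-maximal effect; 0% = DMSO-treated cells and -100% = medium-only wells without cells; nearly all actives have a fitted effect of over 30% in size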
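Cytotoxicity counterscreen: after 24 h compound treatment of genome-edited SNCA-luciferase HEK-293 cells, live-cell protease substrate GF-AFC read by fluorescence after 30 min; activity scaled between DMSO (0%) and medium-only (-100%), curves Hill-fitted.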
SNCA expr inhib = Primary qHTS assay for inhibitors of alpha-synuclein gene (SNCA) expression; AID 1671194, 2021; HEK-293 SNCA-luciferase knock-in, luminescence, 24 h; 0.17% of 140,000 active; Potency, µM (series often up to 57.2 µM), without a hit: top-dose activity change, negative = inhibition, most hits filed as inhibitors;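 also: potency is read from the fitted curve at half-maximal effect; plate controls were DMSO cells for no effect and cell-free wells for full effect; nearly all actives have a fitted effect of over 45% in size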
FLuc inh = Firefly luciferase inhibition profiling of diverse chemical library using quantitative high-throughput screening | 2.5% of 76,000 active | purified P. pyralis luciferase, luminescence, biochemical | Potency, µM (titrated, usually from 115 µM), actives largely listed as inhibitors | Luciferin 4-monooxygenase (Photinus pyralis), P08659; also: potency is read from the fitted curve at half-maximal effect; nearly all actives have a fitted effect of over 65% in size
Target sequence (P08659 whole entry, looked up): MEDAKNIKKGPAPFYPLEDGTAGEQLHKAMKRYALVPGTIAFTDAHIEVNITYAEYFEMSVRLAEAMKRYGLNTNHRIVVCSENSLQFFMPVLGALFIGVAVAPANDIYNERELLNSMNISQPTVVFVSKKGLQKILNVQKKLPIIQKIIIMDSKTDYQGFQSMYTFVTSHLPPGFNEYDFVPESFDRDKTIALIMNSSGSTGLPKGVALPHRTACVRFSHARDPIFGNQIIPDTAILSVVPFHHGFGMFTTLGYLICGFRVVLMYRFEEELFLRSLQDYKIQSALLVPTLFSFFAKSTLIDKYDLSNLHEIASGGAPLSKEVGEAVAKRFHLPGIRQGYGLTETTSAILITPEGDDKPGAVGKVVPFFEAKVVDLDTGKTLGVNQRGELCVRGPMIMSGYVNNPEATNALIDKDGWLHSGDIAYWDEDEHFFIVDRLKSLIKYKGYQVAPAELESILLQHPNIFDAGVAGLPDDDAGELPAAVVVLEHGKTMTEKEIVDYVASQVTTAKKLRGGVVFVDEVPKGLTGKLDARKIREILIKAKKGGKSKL
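Cell-free enzyme assay, 10nM P. pyralis luciferase, luciferin and ATP each at 10uM. Inhibition profiled over a 6-point titration, read as luminescence.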
IP6K1 inhibitor = Primary qHTS assay for small molecule inhibitors of Inositol hexaphosphate kinase 1 (IP6K1). IP6K1 kinase, ADP-Glo luminescence, 2 h; hits give low values. 0.81% of 140,000 active. AID 1645851, 2021. activity change, % (series mostly up to about 58 µM); in the data active = activity change below about -25%
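ADP-Glo luminescence measures ADP made by human IP6K1 during a 2 h RT reaction with ATP/IP6 (mix at 1.3 mM/130 uM); top library doses 57.5 and 19.1 uM final.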
* = called active by the depositor; i = inactive; ? = inconclusive; . = not tested or not shown; [ ] = remark or other dose. Unless noted, calls follow the shape of the dose curve; as a rule, active = well fitted curve in the direction sought with a large enough effect; inconclusive = small, poorly fitted or top-dose-only effect, or another doubt; inactive = no such curve, though single readings can be large; an effect the other way counts as inactive or inconclusive. Unless noted, % is scaled to controls: 0 for no effect and ±100 for the full control effect.

SMILES | NIH3T3 tox | HEK cytotox | HEK293 viab | SNCA expr inhib | FLuc inh | IP6K1 inhibitor
COC(=O)c1cccc2nc([C@H]3CCN(Cc4ccccc4C)C3)oc12 | ? | 89µM* | 0%[87.6 µM] | ? | i | 0
COc1ccc(-n2c(=O)c3c4c(sc3n(Cc3ccc(C)cc3C)c2=O)CCC4)c(OC)c1 | . | . | 4% | 2% | . | -16
O=C1COc2ccc(-c3ccccc3)nc2CN1Cc1ccccc1 | ? | 112µM* | -10%[87.6 µM] | 6%[87.6 µM] | i | -10
CC(Oc1ccccc1)C(=O)N1CC(Oc2ccccc2-c2nc(-c3ccccc3)no2)C1 (configuration not stated) | 35µM* | 45µM* | -22% | -16% | . | 6
O=C(NCC1CCN(c2cc(-c3ccc(F)cc3)[nH]n2)CC1)c1c[nH]c2ccccc12 | 32µM* | ? | -5% | 7% | ? | 0
O=C(Cc1cccnc1)N1CCOCC2(CN(Cc3cc(F)cc(F)c3)C2)C1 | -22%[138 µM] | ? | -1%[87.6 µM] | 25%[87.6 µM] | i | 18
CCOC(=O)[C@@H]1CN(C(=O)N(C)C)[C@H]2c3ccc(OC)cc3O[C@@H]12 | ? | ? | . | . | . | 10
O=C(c1ccccc1)N1CCN(CCCn2nc3n(c2=O)CCCC3)CC1 | -5% | -1% | . | . | . | -8
CCNC(=O)c1ccc(CC2CCN(C(C)=O)CC2)cc1 | -12% | -6% | 6% | 22% | i | -10
CN(Cc1cccc(N2CCN(C(=O)c3c(Cl)cccc3Cl)CC2)c1F)[S+](C)(=O)[O-] | ? | ? | . | . | . | 9
Cn1cc(-c2ccc3c(n2)CN(Cc2ccc(C(F)(F)F)cc2)C(=O)CO3)cn1 | 32µM* | ? | -3%[87.6 µM] | ? | i | -14
COCCN1CCC2(C1)CN(C)c1ccc(C(=O)NCCOc3ccccc3)cc12 (configuration not stated) | ? | ? | 8%[87.6 µM] | 97%[87.6 µM] | i | 16
O=C(NC1CCN(c2ccc3nnc(-c4ccccc4)n3n2)CC1)c1ccc(F)cc1 | -11% | -4% | . | . | . | -5
Clc1cccc(-n2ncc3c(NC4CCCCC4)ncnc32)c1 | . | . | -29% | -76% | . | 27
O=S(=O)(c1cccc(F)c1)N1CCC2(CC1)CC(Cc1nc(C3CC3)no1)CCO2 (configuration not stated) | ? | 45µM* | -8% | -12% | i | -3
Cc1ccc(-c2cc(C(=O)NCc3cccc(Cl)c3)c3cnn(C)c3n2)c(C)c1 | ? | 32µM* | 2% | -6% | . | 19
COC(=O)C1=C(C)NC(COC(N)=O)=C(C(=O)OC(C)C)C1c1cccc(Cl)c1Cl (configuration not stated) | . | . | ? | -48%[25.6 µM] | . | -15
Cc1ccc2nc(SCc3nc(-c4ccc(Cl)cc4)no3)[nH]c2c1 | . | . | -9% | 22µM* | . | 30
COc1ccc(C2Cn3cnc(C(=O)N4CCC(C(=O)NCc5ccccn5)CC4)c3CO2)cc1 (configuration not stated) | i | 5% | 3% | -6% | i | 1
CC(=O)NC1(C)CCN(Cc2ccccc2-c2ccc3ccccc3c2)C1 (configuration not stated) | 79µM* | ? | -28%[87.6 µM] | ? | i | -3
CN(Cc1ccc(F)cc1)C(=O)Nc1ccc(Cl)cc1 | ? | 89µM* | -18%[87.6 µM] | 46%[87.6 µM] | ? | 1
COc1cccc(-c2ccc(C(=O)N3CCC(NC(=O)Nc4ccccc4)CC3)cc2)c1 | ? | 25µM* | -2%[12.5 µM] | -23% | . | -7
Cc1nn2c(c1-c1ccccc1C(N)=O)N(C(=O)c1ccccc1)CCC2 | ? | i | 2%[87.6 µM] | 13%[87.6 µM] | i | 11
CNC(=O)c1cccc(NC(=O)c2nc(C(O)c3ccccc3F)oc2C)c1 (configuration not stated) | ? | 79µM* | -14%[87.6 µM] | 26%[87.6 µM] | i | 10
CC(=O)N(C)CCc1noc(C2CN(C(=O)c3c(C)noc3C)C2)n1 | i | 9% | 1% | 16% | i | 0
SMILES | NIH3T3 tox | HEK cytotox | HEK293 viab | SNCA expr inhib | FLuc inh | IP6K1 inhibitor
CC1(c2ccccc2)N(Cc2ccccc2F)C(=O)OC12CCN(c1cccnc1)CC2 (configuration not stated) | 89µM* | 89µM* | -17%[87.6 µM] | -5%[87.6 µM] | i | -15
Cn1ccc2c(C(=O)NCc3cccnc3)nc(-c3ccccc3)cc21 | ? | ? | 1%[87.6 µM] | 0%[87.6 µM] | i | -3
O=C(c1ccc(F)cc1)N1CCCC(C(=O)N2CCC(c3ccccc3)CC2)C1 (configuration not stated) | ? | ? | -8% | 6% | . | 7
CCOc1ccc(Cc2nc(-c3c(C)nc4ccccn34)cs2)cc1 | . | . | 12µM* | . | . | -1
O=C1NC2(CCCN(Cc3ccc(F)cc3)C2)COc2ccccc21 (configuration not stated) | ? | ? | 0% | 2% | i | 38
O=C(NCc1cccnc1)c1nc(-c2ccc(Cl)nc2)c2ccccn12 | ? | 79µM* | -13% | 20% | . | -12
O=C(NC1CCCCC1)C1CCc2nnc(-c3ccccn3)n21 (configuration not stated) | 4%[138 µM] | 2%[172 µM] | -3%[12.5 µM] | -2%[87.6 µM] | . | 6
CCCOCCNC(=O)c1c(C)noc1-c1ccc(OC(F)(F)F)cc1 | -23% | ? | -2% | -20% | i | -5
O=[S+]([O-])(N[C@@H]1[C@@H](c2ccccc2)[C@@H](CO)N2CCCC[C@H]12)c1ccc(Cl)cc1 | ? | ? | . | . | . | -4
